# ChEMBL document CHEMBL3433997, “St. Jude Leishmania screening dataset” (2016)
# Target: Hexose transporter 1 (Plasmodium falciparum) (UniProt O97467)
# Assay: ST_JUDE_LEISH: Cytotoxicity at 2uM final concentration against transgenic Leishmania Mexicana promastigotes LmPfHT that are glucose transport deficient and complemented with the Plasmodium falciparum hexose transporter. Activity is measured by DNA content using SYBR green in vitro
# Type: functional
row,Compound,inhibition [%]
1,Cc1cnc(C(=O)Nc2ccc(-c3cccc(-c4nc5ccccc5[nH]4)c3)cc2)cn1,1.94
2,N#Cc1ccc(N(CCOc2ccc(Cl)c(F)c2)Cc2ccccc2C(F)(F)F)cc1C(F)(F)F,0.42
3,FC(F)(F)COc1ccc2ccccc2c1CCNCCCCNCCc1c(OCC(F)(F)F)ccc2ccccc12,103
4,COc1ccc2nccc([C@@H](O)CN3CCC(NCc4cc5c(Cl)cc(Cl)cc5[nH]4)CC3)c2c1,5.77
5,COCCNCc1cccc(-c2cccc(CNC3CCN(Cc4ccccc4)CC3)c2)c1,2.84
6,CCN1CCC(N(Cc2ccc(-c3ccc(C(F)(F)F)cc3)o2)C(=O)Cn2c(CCc3cccc(F)c3F)nc(=O)c3ccccc32)CC1,10.6
7,CN1CCC[C@H]1COc1ccc(CN2CC[C@H](NC(=O)c3ccc(Cl)c(Cl)c3)C2)c2ccccc12,8.86
8,CCCCCNc1nc(Nc2ccccc2C)nc2ccccc12,22.7
9,N#Cc1ccc(N/C(=N\c2cccc(Cl)c2Cl)NC2Cc3ccccc3C2)c(O)c1,2.84
10,O=C(Nc1ccccc1)OCCOc1ccc(CC2SC(=O)NC2=O)cc1 (stereo not given),3.76
11,Cc1cccc2nc(-c3cccc(-c4ccc(CN5CCN(CCO)CC5)cc4)c3)[nH]c12,0.97
12,CN1CCN(c2nsc3ccc(-c4ccc(OCCN5CCCC5)cc4)cc23)CC1,11.4
13,CCCc1cc(Cc2cnc(N)nc2N)cc(OC)c1OC,2.78
14,O=C(Nc1ccc(Cl)cc1)c1cc(Cl)cc2nc(C(F)(F)F)[nH]c12,15
15,Oc1ccc2c(CNC3CCCCC3)c(O)ccc2c1CNC1CCCCC1,0.24
16,Cc1cc(C(=O)OCC(N)=O)c(C)n1-c1ccc(F)cc1,6.13
17,Cc1cc(N[C@@H](Cc2ccccc2)C(=O)NCc2cccs2)nc(NCCc2ccccn2)n1,3.27
18,Nc1ccc2[nH]cc(C3CCN(CC4CCC(NC(=O)/C=C/c5ccc(Cl)c(Cl)c5)CC4)CC3)c2n1 (stereo not given),-0.28
19,CCOc1ncccc1CN1CCC(N2CCc3cc(NC(=O)c4cc(C)on4)ccc32)C1 (stereo not given),0.36
20,CN1CCC(N(Cc2ccc(-c3ccc(C(F)(F)F)cc3)cc2)C(=O)Cn2cc(Cc3cnn(C)c3)c(=O)nc2SCc2cccc(F)c2F)CC1,2.37

row,Compound,inhibition [%]
1,Cc1cccn2c(=O)c3cc(C(=O)NC4CCCCC4)c(=N)n(CCCn4ccnc4)c3nc12,-2.23
2,COc1ccc(C=Cc2cc(=N)c3ccccc3[nH]2)cc1Br,2.29
3,NS(=O)(=O)c1cccc(Nc2nc(N[C@@H]3CCNC3)nc3cc[nH]c(=O)c23)c1,2.08
4,Cc1nc2ccc3ccc(CNc4ccc5c(c4)CN([C@H](CCC(=O)O)C(=O)O)C5=O)cc3c2c(=O)[nH]1,2.42
5,COc1cc2c(cc1OC)CN(CCc1ccc(NC(=O)c3cc4cc(Cl)ccc4[nH]3)cc1)CC2,0.43
6,Cc1ccc2[nH]c(C)cc(=NN=Cc3cccc(Cl)c3)c2c1,0.92
7,CCc1c(C)c2ccc3c(c2oc1=O)CN(CCc1ccc(F)cc1)CO3,6.16
8,CCN(CCCN1CCCC1)c1cc(C)nc(Nc2ccc(Cl)cc2)n1,1.37
9,Cc1cccc2nc(-c3ccc(-c4cccc(CN5CCC(C(N)=O)CC5)c4)s3)[nH]c12,2.17
10,Cc1[nH]c(C)c(-c2ccc(OCc3ccc(OC(F)(F)F)cc3)nc2)c(=O)c1Br,13.8
11,COc1nc(Nc2cccc(C)c2)nc(OC)n1,0.66
12,COc1ccc(CNC2CCN(C)CC2)cc1-c1cccc(S(=O)(=O)NCc2ccccc2)c1,1.62
13,CC(C)(C)NC(=O)C(c1ccc(F)cc1)N(C(=O)c1ccc(CN2CCOCC2)o1)c1ccc(C2CCCCC2)cc1 (stereo not given),2.31
14,COc1ccc2nccc([C@H](O)CN3CCC(NCc4cc(C)c5c(c4)OCCO5)CC3)c2n1,8.31
15,O=C(Cc1ccc(Nc2nccc(Nc3cccc4[nH]ncc34)n2)cc1)Nc1ccc(C(F)(F)F)cc1,6.7
16,Cc1ccc(Cc2c[nH]c(NCCSCc3ccc(CN4CCOCC4)o3)nc2=O)cn1,0.59
17,COc1nc(NCC(C)C)nc(Oc2ccc(=O)n(Cc3ccccc3)n2)n1,1.88
18,COc1ccc(NC(=O)Nc2ccc(-c3ccc(-c4nc5ccccc5[nH]4)cc3)cc2)cc1,5.18
19,CC1CCNc2ccc(Cc3cnc(N)nc3N)cc21 (stereo not given),1.47
20,Cc1ccc(N2C(N)=NC(N)=NC2(C)C)cc1Cl,8.8

# Target: Glucose transporter (Leishmania mexicana) (UniProt O61059)
# Assay: ST_JUDE_LEISH: Cytotoxicity at 2uM final concentration against transgenic Leishmania Mexicana promastigotes LmGT2 that are glucose transport deficient and complemented with the L. Mexicana glucose transporter 2. Activity is measured by DNA content using SYBR green in vitro
# Type: functional
row,Compound,inhibition [%]
1,Cc1cnc(C(=O)Nc2ccc(-c3cccc(-c4nc5ccccc5[nH]4)c3)cc2)cn1,-0.57
2,N#Cc1ccc(N(CCOc2ccc(Cl)c(F)c2)Cc2ccccc2C(F)(F)F)cc1C(F)(F)F,-1.25
3,FC(F)(F)COc1ccc2ccccc2c1CCNCCCCNCCc1c(OCC(F)(F)F)ccc2ccccc12,107
4,COc1ccc2nccc([C@@H](O)CN3CCC(NCc4cc5c(Cl)cc(Cl)cc5[nH]4)CC3)c2c1,1.13
5,COCCNCc1cccc(-c2cccc(CNC3CCN(Cc4ccccc4)CC3)c2)c1,2.88
6,CCN1CCC(N(Cc2ccc(-c3ccc(C(F)(F)F)cc3)o2)C(=O)Cn2c(CCc3cccc(F)c3F)nc(=O)c3ccccc32)CC1,11.7
7,CN1CCC[C@H]1COc1ccc(CN2CC[C@H](NC(=O)c3ccc(Cl)c(Cl)c3)C2)c2ccccc12,6.54
8,CCCCCNc1nc(Nc2ccccc2C)nc2ccccc12,11
9,N#Cc1ccc(N/C(=N\c2cccc(Cl)c2Cl)NC2Cc3ccccc3C2)c(O)c1,3.97
10,O=C(Nc1ccccc1)OCCOc1ccc(CC2SC(=O)NC2=O)cc1 (stereo not given),2.23
11,Cc1cccc2nc(-c3cccc(-c4ccc(CN5CCN(CCO)CC5)cc4)c3)[nH]c12,-0.97
12,CN1CCN(c2nsc3ccc(-c4ccc(OCCN5CCCC5)cc4)cc23)CC1,9.39
13,CCCc1cc(Cc2cnc(N)nc2N)cc(OC)c1OC,0.24
14,O=C(Nc1ccc(Cl)cc1)c1cc(Cl)cc2nc(C(F)(F)F)[nH]c12,9.44
15,Oc1ccc2c(CNC3CCCCC3)c(O)ccc2c1CNC1CCCCC1,0.34
16,Cc1cc(C(=O)OCC(N)=O)c(C)n1-c1ccc(F)cc1,3.07
17,Cc1cc(N[C@@H](Cc2ccccc2)C(=O)NCc2cccs2)nc(NCCc2ccccn2)n1,1.45
18,Nc1ccc2[nH]cc(C3CCN(CC4CCC(NC(=O)/C=C/c5ccc(Cl)c(Cl)c5)CC4)CC3)c2n1 (stereo not given),-4.12
19,CCOc1ncccc1CN1CCC(N2CCc3cc(NC(=O)c4cc(C)on4)ccc32)C1 (stereo not given),-0.18
20,CN1CCC(N(Cc2ccc(-c3ccc(C(F)(F)F)cc3)cc2)C(=O)Cn2cc(Cc3cnn(C)c3)c(=O)nc2SCc2cccc(F)c2F)CC1,2.81

row,Compound,inhibition [%]
1,Cc1cccn2c(=O)c3cc(C(=O)NC4CCCCC4)c(=N)n(CCCn4ccnc4)c3nc12,-4.98
2,COc1ccc(C=Cc2cc(=N)c3ccccc3[nH]2)cc1Br,1.29
3,NS(=O)(=O)c1cccc(Nc2nc(N[C@@H]3CCNC3)nc3cc[nH]c(=O)c23)c1,-3
4,Cc1nc2ccc3ccc(CNc4ccc5c(c4)CN([C@H](CCC(=O)O)C(=O)O)C5=O)cc3c2c(=O)[nH]1,10
5,COc1cc2c(cc1OC)CN(CCc1ccc(NC(=O)c3cc4cc(Cl)ccc4[nH]3)cc1)CC2,1.46
6,Cc1ccc2[nH]c(C)cc(=NN=Cc3cccc(Cl)c3)c2c1,2.31
7,CCc1c(C)c2ccc3c(c2oc1=O)CN(CCc1ccc(F)cc1)CO3,5.28
8,CCN(CCCN1CCCC1)c1cc(C)nc(Nc2ccc(Cl)cc2)n1,-0.13
9,Cc1cccc2nc(-c3ccc(-c4cccc(CN5CCC(C(N)=O)CC5)c4)s3)[nH]c12,1.29
10,Cc1[nH]c(C)c(-c2ccc(OCc3ccc(OC(F)(F)F)cc3)nc2)c(=O)c1Br,3.44
11,COc1nc(Nc2cccc(C)c2)nc(OC)n1,0.95
12,COc1ccc(CNC2CCN(C)CC2)cc1-c1cccc(S(=O)(=O)NCc2ccccc2)c1,0.24
13,CC(C)(C)NC(=O)C(c1ccc(F)cc1)N(C(=O)c1ccc(CN2CCOCC2)o1)c1ccc(C2CCCCC2)cc1 (stereo not given),0.51
14,COc1ccc2nccc([C@H](O)CN3CCC(NCc4cc(C)c5c(c4)OCCO5)CC3)c2n1,-2.32
15,O=C(Cc1ccc(Nc2nccc(Nc3cccc4[nH]ncc34)n2)cc1)Nc1ccc(C(F)(F)F)cc1,4.78
16,Cc1ccc(Cc2c[nH]c(NCCSCc3ccc(CN4CCOCC4)o3)nc2=O)cn1,3.98
17,COc1nc(NCC(C)C)nc(Oc2ccc(=O)n(Cc3ccccc3)n2)n1,3.48
18,COc1ccc(NC(=O)Nc2ccc(-c3ccc(-c4nc5ccccc5[nH]4)cc3)cc2)cc1,2.97
19,CC1CCNc2ccc(Cc3cnc(N)nc3N)cc21 (stereo not given),2.05
20,Cc1ccc(N2C(N)=NC(N)=NC2(C)C)cc1Cl,8.05
